Values joined by “and” are separate entries in the source; they are usually repeats but may differ in a detail not shown here. Identical values can stand only once. Inconclusive results are not listed. Where a call stands in place of a potency, no number is given. Some compounds were tested as several samples or in several runs, with calls that do not always agree. Active and inactive are the calls of the source. Unless noted, calls come from the whole dose curve; as a rule, active = well fitted curve in the direction sought with a large enough effect in the repeat runs; inconclusive = weak or mixed curves; inactive = no such curve, though single readings can be large; an effect the other way counts as inactive or inconclusive.
Legend:
[1] = qHTS assay to identify small molecule antagonists of the sonic hedgehog signaling (Shh) pathway (AID 1259369; calls by dose curve; note: nearly all actives have a fitted effect of over 45% in size; note: potency is the fitted concentration of half-maximal effect)
Method in brief: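 Inhibition of Shh signalling is measured as reduced Gli1-response-element firefly luciferase output in an NIH/3T3-derived stable reporter clone stimulated with conditioned medium for 24hr.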

[2] = target: Estrogen receptor beta (Homo sapiens) (UniProt Q92731); assay: qHTS assay to identify small molecule agonists of the estrogen receptor beta (ER-beta) signaling pathway (AID 1259377; active = well fitted activation curve with a large enough effect in the signal ratio in the repeat runs, not every such curve was filed as active; the % refers to the signal ratio)
Chain of Estrogen receptor beta (Homo sapiens) (Q92731 whole entry, looked up): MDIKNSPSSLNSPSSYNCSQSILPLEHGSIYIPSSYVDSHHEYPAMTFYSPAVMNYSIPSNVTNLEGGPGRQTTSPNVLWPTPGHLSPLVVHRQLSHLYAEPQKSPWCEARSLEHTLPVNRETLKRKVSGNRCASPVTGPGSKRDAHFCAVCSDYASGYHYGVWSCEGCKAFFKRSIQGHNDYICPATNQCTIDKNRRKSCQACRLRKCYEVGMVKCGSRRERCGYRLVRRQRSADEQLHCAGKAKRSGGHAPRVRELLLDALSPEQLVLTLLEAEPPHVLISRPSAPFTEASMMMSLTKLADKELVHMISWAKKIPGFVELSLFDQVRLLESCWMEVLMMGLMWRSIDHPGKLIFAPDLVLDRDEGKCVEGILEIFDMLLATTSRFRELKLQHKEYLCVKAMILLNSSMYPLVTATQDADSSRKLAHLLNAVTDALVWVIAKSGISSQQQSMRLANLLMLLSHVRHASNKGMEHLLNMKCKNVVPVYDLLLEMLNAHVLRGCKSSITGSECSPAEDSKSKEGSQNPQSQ
Method in brief: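 A UAS-controlled beta-lactamase reporter in ER-beta-UAS-bla HEK293T cells reports receptor activation. Compounds act for 16 hr at 37C in 2% charcoal-stripped serum, and a FRET substrate is read by fluorescence after 2 hours.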

[3] = target: Estrogen receptor beta (Homo sapiens) (UniProt Q92731); assay: qHTS assay to identify small molecule antagonists of the estrogen receptor beta (ER-beta) signaling pathway (AID 1259378; active = well fitted inhibition curve with a large enough effect in the signal ratio in the repeat runs, not every such curve was filed as active; the % refers to the signal ratio; note: potency is the fitted concentration of half-maximal effect)
Method in brief: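 Antagonist mode: compounds added to beta-lactamase reporter HEK293T ER-beta-UAS cells stimulated with E2 (1nM final), 16 hr at 37C. LiveBLAzer B/G FRET substrate, 2 hours room temperature, fluorescence read-out.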

[4] = qHTS assay to identify small molecule agonists of the androgen receptor (AR) signaling pathway in the presence of an antagonist - cell viability counter screen (AID 1259379); note: nearly all actives have a fitted effect of over 25% in size; note: potency is the fitted concentration of half-maximal effect
Method in brief: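 Fluorescence from CellTiter-Fluor, added after 15 hr and read 1 hr later, gave cell viability. Cells were MDA-kb2 exposed to compounds (15 concentrations) in the presence of 3.0uM nilutamide at 37C, 0% CO2.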

[5] = qHTS assay to identify small molecule agonists of the estrogen receptor beta (ER-beta) signaling pathway - cell viability counter screen (AID 1259380); note: nearly all actives have a fitted effect of over 30% in size; note: potency is the fitted concentration of half-maximal effect
Method in brief: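 Same-well viability counter screen. Cells: ER-beta-UAS-bla HEK293T, plated 6 hr before compound, in 2% charcoal-stripped FBS. Compound exposure 16 hr, 37C; viability by CellTiter-Glo luminescence after 30 min at room temperature.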

[6] = target: Androgen receptor (Homo sapiens) (UniProt P10275); assay: qHTS assay to identify small molecule agonists of the androgen receptor (AR) signaling pathway in the presence of an antagonist (AID 1259381; calls by dose curve; note: nearly all actives have a fitted effect of over 15% in size)
Chain of Androgen receptor (Homo sapiens) (P10275 whole entry, looked up): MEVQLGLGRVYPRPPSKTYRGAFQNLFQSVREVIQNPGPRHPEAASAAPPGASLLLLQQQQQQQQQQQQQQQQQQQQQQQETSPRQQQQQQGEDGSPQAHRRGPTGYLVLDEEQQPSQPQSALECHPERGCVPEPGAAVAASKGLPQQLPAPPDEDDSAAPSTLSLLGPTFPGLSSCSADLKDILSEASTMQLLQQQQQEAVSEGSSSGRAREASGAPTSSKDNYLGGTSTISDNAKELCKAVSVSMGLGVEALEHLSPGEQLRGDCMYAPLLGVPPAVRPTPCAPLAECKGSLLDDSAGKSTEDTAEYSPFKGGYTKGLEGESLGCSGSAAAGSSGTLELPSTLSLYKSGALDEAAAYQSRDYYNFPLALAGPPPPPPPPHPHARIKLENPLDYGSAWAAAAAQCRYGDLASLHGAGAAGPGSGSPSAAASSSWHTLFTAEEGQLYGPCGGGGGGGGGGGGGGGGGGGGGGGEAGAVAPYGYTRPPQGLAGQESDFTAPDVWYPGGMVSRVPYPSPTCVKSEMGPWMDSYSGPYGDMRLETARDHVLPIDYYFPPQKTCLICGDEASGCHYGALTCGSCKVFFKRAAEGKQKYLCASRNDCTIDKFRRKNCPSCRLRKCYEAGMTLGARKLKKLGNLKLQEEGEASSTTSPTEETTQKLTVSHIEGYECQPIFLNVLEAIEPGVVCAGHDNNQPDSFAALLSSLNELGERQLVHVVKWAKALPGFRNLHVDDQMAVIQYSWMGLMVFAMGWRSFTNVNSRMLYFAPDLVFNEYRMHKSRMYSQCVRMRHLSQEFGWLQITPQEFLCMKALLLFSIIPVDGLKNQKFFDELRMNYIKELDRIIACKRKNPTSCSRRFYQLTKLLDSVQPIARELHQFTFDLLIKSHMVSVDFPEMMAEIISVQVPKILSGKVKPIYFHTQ
Method in brief: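 Cells are MDA-kb2 (human breast carcinoma, MMTV-luc, AR/GR responsive). Nilutamide is present at 3.0uM final throughout; compounds are added at 15 concentrations and incubated 16hr at 37C before ONE-Glo luminescence detection.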

[7] = qHTS assay to identify small molecule antagonists of the estrogen receptor beta (ER-beta) signaling pathway - cell viability counter screen (AID 1259382);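 note: HEK293T cells carrying ER-beta-UAS-bla reporter stimulated with estradiol; series mostly up to about 92 µM; nearly all actives have a fitted effect of over 55% in size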
Method in brief: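 Following a 6 hr plating period, HEK293T cells carrying a UAS-driven beta-lactamase reporter under ER-beta control received compounds and 1nM E2 (final). After 16 hr at 37C and 2 hr substrate loading, CellTiter-Glo luminescence indicated viability.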

[8] = target: Estrogen receptor (Homo sapiens) (UniProt P03372); assay: qHTS assay to identify small molecule agonists of the estrogen receptor alpha (ER-alpha) signaling pathway in the presence of an antagonist (AID 1259383; calls by dose curve; note: top concentration of the series differs between compounds; nearly all actives have a fitted effect of over 15% in size)
Chain of Estrogen receptor (Homo sapiens) (P03372 whole entry, looked up): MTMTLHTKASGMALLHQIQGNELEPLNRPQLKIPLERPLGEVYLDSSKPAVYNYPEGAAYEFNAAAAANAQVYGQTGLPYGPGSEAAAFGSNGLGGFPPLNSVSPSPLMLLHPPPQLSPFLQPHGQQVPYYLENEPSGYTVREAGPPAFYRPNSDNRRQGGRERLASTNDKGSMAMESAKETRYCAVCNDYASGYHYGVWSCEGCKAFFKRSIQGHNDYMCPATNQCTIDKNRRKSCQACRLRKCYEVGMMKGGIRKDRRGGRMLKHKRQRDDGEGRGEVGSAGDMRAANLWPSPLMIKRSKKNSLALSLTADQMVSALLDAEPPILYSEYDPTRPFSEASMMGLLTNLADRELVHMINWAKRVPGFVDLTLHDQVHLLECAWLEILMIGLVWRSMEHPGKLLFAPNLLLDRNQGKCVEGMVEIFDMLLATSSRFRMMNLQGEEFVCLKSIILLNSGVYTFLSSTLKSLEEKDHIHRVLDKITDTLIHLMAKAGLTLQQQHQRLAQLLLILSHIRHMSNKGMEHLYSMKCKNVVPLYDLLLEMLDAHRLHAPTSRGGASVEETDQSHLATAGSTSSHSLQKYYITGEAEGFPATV
Method in brief: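 Cells are hormone-deprived for 5 days (charcoal-stripped FBS, no phenol red), plated for 24hr, spiked with 10.0nM ICI-182,780, then dosed at 15 concentrations. After 22hr at 37C, ONE-Glo luminescence reports ERE-luciferase activity.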

[9] = qHTS assay to identify small molecule agonists or antagonists of the thyroid stimulating hormone receptor (TSHR) signaling pathway - wild type cell line counter screen (AID 1259384; calls by dose curve)
Method in brief: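 Counter screen in untransfected Hek293: compounds (15-point titration, triplicate) plus phosphodiesterase inhibitor Ro20-1724 added after 18 h plating; 30 min RT. Intracellular cAMP via competitive d2/cryptate immunoassay, 1 h incubation.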

[10] = target: Thyrotropin receptor (Homo sapiens) (UniProt P16473); assay: qHTS assay to identify small molecule antagonists of the thyroid stimulating hormone receptor (TSHR) signaling pathway (AID 1259385; calls by dose curve; note: nearly all actives have a fitted effect of over 20% in size)
Chain of Thyrotropin receptor (Homo sapiens) (P16473 whole entry, looked up): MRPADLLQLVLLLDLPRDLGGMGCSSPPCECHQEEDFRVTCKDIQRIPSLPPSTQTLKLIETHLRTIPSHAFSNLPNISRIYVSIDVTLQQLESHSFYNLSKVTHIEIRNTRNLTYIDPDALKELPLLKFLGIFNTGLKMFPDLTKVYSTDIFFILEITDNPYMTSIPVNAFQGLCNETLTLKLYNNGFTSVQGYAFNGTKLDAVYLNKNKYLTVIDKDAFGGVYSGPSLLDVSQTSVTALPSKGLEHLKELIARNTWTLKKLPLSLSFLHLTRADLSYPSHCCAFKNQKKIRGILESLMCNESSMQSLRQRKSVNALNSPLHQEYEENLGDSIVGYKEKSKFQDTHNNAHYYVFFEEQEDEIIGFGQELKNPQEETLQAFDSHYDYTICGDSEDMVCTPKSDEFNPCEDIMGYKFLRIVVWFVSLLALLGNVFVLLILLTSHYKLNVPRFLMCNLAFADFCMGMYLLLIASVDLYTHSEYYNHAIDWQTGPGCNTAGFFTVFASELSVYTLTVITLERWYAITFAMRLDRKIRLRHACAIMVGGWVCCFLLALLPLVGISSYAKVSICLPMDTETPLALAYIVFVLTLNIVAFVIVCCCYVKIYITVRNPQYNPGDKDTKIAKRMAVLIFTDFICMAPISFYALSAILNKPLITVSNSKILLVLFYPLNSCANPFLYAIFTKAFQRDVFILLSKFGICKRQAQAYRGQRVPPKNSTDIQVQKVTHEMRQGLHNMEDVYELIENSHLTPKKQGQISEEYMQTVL
Method in brief: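 Antagonist mode: compound-treated TSHR-expressing HEK293 cells were stimulated with 1.5 ng/mL TSH (final) in presence of Ro20-1724 for 30 min at RT. HTRF cAMP detection after 1 h; each compound tested at 15 concentrations, triplicate.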

[11] = qHTS assay to identify small molecule agonists of the estrogen receptor alpha (ER-alpha) signaling pathway in the presence of an antagonist - cell viability counter screen (AID 1259386);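 note: cells exposed to compounds for 22 h at 37 °C before the viability read; nearly all actives have a fitted effect of over 30% in size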; note: potency is the fitted concentration of half-maximal effect
Method in brief: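 Cells are starved of estrogens for 5 days in charcoal-stripped serum, seeded for 24hr and co-treated with ICI-182,780 (10.0nM final) and test compounds. After 22hr at 37C, viability is read as CellTiter-Fluor fluorescence.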

[12] = target: Progesterone receptor (Homo sapiens) (UniProt P06401); assay: qHTS assay to identify small molecule agonists of the progesterone receptor (PR) signaling pathway (AID 1346784; calls by dose curve; note: nearly all actives have a fitted effect of over 30% in size)
Chain of Progesterone receptor (Homo sapiens) (P06401 whole entry, looked up): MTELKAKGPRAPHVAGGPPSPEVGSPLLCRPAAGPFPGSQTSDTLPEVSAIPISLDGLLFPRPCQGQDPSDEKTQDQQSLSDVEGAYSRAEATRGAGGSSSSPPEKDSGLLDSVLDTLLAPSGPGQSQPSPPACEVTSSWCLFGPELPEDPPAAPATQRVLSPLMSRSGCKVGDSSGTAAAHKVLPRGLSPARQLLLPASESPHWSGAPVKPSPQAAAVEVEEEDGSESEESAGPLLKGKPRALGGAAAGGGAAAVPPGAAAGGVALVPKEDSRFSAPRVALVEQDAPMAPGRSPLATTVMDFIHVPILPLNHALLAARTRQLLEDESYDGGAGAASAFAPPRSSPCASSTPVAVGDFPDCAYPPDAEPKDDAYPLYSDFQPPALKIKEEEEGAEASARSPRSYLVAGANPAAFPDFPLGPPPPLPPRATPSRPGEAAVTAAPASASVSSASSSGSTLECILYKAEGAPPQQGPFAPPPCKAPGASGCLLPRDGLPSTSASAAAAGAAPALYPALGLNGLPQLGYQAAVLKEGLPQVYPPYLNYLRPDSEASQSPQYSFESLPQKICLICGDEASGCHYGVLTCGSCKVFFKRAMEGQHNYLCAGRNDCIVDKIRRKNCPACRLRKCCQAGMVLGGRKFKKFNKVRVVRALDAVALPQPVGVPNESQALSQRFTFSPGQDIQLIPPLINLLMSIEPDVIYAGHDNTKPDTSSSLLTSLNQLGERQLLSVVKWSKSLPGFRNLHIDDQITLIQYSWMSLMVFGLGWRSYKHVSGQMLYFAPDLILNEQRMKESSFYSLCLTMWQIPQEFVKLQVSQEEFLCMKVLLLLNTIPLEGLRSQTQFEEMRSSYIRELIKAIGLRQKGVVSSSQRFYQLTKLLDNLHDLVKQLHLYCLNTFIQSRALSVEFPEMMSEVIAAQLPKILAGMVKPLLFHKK
Method in brief: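 Agonist mode, quantitative HTS format in a HEK 293T line expressing a UAS-controlled beta-lactamase reporter; 16 hr compound exposure at 37C in 2% charcoal-stripped FBS, then LiveBLAzer B/G FRET fluorescence.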

[13] = qHTS assay to identify small molecule agonists of the progesterone receptor (PR) signaling pathway - cell viability counter screen (AID 1346799; calls by dose curve; note: nearly all actives have a fitted effect of over 45% in size)
Method in brief: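 Counter screen for cytotoxicity: compound-treated PR-UAS-bla HEK293T cells (16 hr, 37C, 5% CO2) were assayed with CellTiter-Glo, luminescence measured after 30 min at room temperature.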

[14] = qHTS assay to identify small molecule antagonists of the TGF-beta/Smad signaling pathway - cell viability counter screen (AID 1346824); note: nearly all actives have a fitted effect of over 50% in size
Method in brief: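 Cytotoxicity counter-screen run in the same wells as the beta-lactamase Smad reporter read: CellTiter-Glo luminescence after 30 min at room temperature. HEK 293T SBE-bla cells had 5 hr compound exposure at 37 C with TGF-beta1 (0.25 ng/mL stock).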

[15] = qHTS assay to identify small molecule agonists of the TGF-beta/Smad signaling pathway - cell viability counter screen (AID 1346829); note: top concentration of the series differs between compounds; nearly all actives have a fitted effect of over 45% in size
Method in brief: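 In parallel with the Smad reporter read, viability of HEK 293T cells stably carrying SBE-bla is quantified by ATP luminescence following 5 hr compound treatment.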

[16] = qHTS assay to identify small molecule agonists of the TGF-beta/Smad signaling pathway (AID 1346859; active = well fitted activation curve with a large enough effect in the signal ratio in the repeat runs, not every such curve was filed as active; the % refers to the signal ratio; note: potency is the fitted concentration of half-maximal effect; for activation: series mostly up to about 77 µM)
Method in brief: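 Smad-responsive beta-lactamase reporter cells (HEK 293T) received compounds from DMSO stocks after overnight attachment, were incubated 5 hr, then treated 2 hr with FRET substrate before dual-emission fluorescence measurement (405 nm excitation).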

[17] = target: Thyrotropin-releasing hormone receptor (Homo sapiens) (UniProt P34981); assay: qHTS assay to identify small molecule antagonists of the thyrotropin-releasing hormone receptor (TRHR) signaling pathway (AID 1346877; active = well fitted inhibition curve with a large enough effect in the repeat runs, not every such curve was filed as active; note: series mostly up to about 51 µM)
Chain of Thyrotropin-releasing hormone receptor (Homo sapiens) (P34981 whole entry, looked up): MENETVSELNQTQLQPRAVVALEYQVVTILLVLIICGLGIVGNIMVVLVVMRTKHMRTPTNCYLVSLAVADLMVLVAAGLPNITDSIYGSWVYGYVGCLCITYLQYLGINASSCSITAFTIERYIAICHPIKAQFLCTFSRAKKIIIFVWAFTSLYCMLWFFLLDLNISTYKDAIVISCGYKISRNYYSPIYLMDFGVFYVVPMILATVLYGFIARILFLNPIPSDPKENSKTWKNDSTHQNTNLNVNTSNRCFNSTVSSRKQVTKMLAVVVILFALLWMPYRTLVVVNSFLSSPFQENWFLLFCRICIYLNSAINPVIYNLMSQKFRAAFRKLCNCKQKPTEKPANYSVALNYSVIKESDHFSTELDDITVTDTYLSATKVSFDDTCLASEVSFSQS
Method in brief: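 Cells (TRHR-HEK293) are plated and kept 18 h at 37 °C/5% CO2. A calcium-sensitive dye is added for 2 h, compound follows for 5 min at room temperature, and TRH is then given at 1 nM final.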

[18] = target: Thyrotropin-releasing hormone receptor (Homo sapiens) (UniProt P34981); assay: qHTS assay to identify small molecule agonists of the thyrotropin-releasing hormone receptor (TRHR) signaling pathway (AID 1346891; calls by dose curve;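 note: HEK293 cells expressing TRHR with calcium dye readout; series mostly up to about 58 µM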)
Method in brief: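 Agonist-mode calcium mobilisation screen: TRHR-transfected HEK293 cells cultured overnight (18 h), dye-loaded for 2 h at 37 °C, exposed to compounds, and monitored by fluorescence for 3 min.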

[19] = target: Progesterone receptor (Homo sapiens) (UniProt P06401); assay: qHTS assay to identify small molecule antagonists of the progesterone receptor (PR) signaling pathway (AID 1346795; active = well fitted inhibition curve with a large enough effect in the signal ratio in the repeat runs, not every such curve was filed as active; the % refers to the signal ratio)
Method in brief: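 HEK293T PR-UAS-bla reporter cells in charcoal-stripped serum (2%) received compound after a 6 hr settling period, followed by R5020 agonist at 1 nM final; 16 hr incubation preceded the FRET substrate step and fluorescence measurement.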

[20] = qHTS assay to identify small molecule antagonists of the progesterone receptor (PR) signaling pathway - cell viability counter screen (AID 1346798); note: series mostly up to about 92 µM; nearly all actives have a fitted effect of over 50% in size
Method in brief: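 Same-well multiplex: after 16 hr at 37C with compound and R5020 stimulation, HEK293T cells carrying a UAS-bla reporter received LiveBLAzer substrate (2 hr RT), then CellTiter-Glo (30 min RT) for luminescent viability.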

SMILES | Potency [1] | Potency [2] | Potency [3] | Potency [4] | Potency [5] | outcome [6] | Potency [7] | Potency [8] | Potency [9] | Potency [10] | Potency [11] | Potency [12] | Potency [13] | Potency [14] | Potency [15] | Potency [16] | Potency [17] | outcome [18] | Potency [19] | Potency [20]
COP(=S)(OC)Oc1ccc(Sc2ccc(OP(=S)(OC)OC)cc2)cc1 | 68.6 µM (active) and inactive | inactive | inactive | inactive | inactive | inactive | inactive | inactive | inactive | inactive | inactive | inactive | inactive | inactive | inactive | inactive | inactive | inactive | – | –
CC1(C)Cc2cccc(O)c2O1 | inactive | inactive | inactive | inactive | inactive | – | inactive | inactive | inactive | inactive | inactive | inactive | inactive | inactive | inactive | inactive | inactive | – | inactive | inactive
N#Cc1nn(-c2c(Cl)cc(C(F)(F)F)cc2Cl)c(N)c1S(=O)C(F)(F)F (stereo not given) | inactive and 29.8 µM (active) | inactive | 23.7 µM (active) | 61.5 µM (active) and inactive | inactive | inactive | inactive | inactive | – | inactive | 21.8 µM (active) and 29.8 µM (active) | inactive | inactive | – | inactive | inactive | inactive | inactive | – | –
CCOC(=O)c1ccccc1N | inactive | inactive | inactive | inactive | inactive | – | inactive | inactive | inactive | inactive | inactive | inactive | inactive | – | inactive | inactive | inactive | inactive | – | inactive
CC(C)Nc1nc(Cl)nc(NC(C)C)n1 | 768 nM (active) | inactive | inactive | inactive | inactive | – | inactive | inactive | inactive | inactive | inactive | inactive | inactive | – | inactive | inactive | inactive | inactive | inactive | inactive
ClCc1ccccn1 | inactive | inactive | inactive | inactive | inactive | – | inactive | inactive | – | inactive | inactive | inactive | inactive | inactive | inactive | inactive | inactive | inactive | inactive | inactive
ClC(Cl)(Cl)c1ccccc1 | inactive | inactive | inactive | inactive | inactive | – | inactive | inactive | inactive | inactive | inactive | inactive | inactive | – | inactive | inactive | – | – | inactive | –
COC(=O)Nc1nc2ccccc2[nH]1 | 24.3 µM (active) and inactive | inactive | inactive | inactive | inactive | inactive | inactive | – | inactive | inactive | inactive | inactive | inactive | inactive | inactive | inactive | inactive | – | inactive | inactive
Cc1ccc(N=CN(C)C=Nc2ccc(C)cc2C)c(C)c1 | 54.7 µM (active) and inactive | inactive | inactive | inactive | 54.7 µM (active) and 30.6 µM (active) and inactive | – | inactive | inactive | inactive | inactive | inactive | inactive | inactive | inactive | inactive | inactive | inactive | inactive | inactive | –
CCN(CC)C(=O)C(C)Oc1cccc2ccccc12 (stereo not given) | inactive | inactive | inactive | inactive | inactive | – | inactive | inactive | – | inactive | – | inactive | inactive | – | inactive | inactive | inactive | inactive | – | –
CN(C)P(=O)(N(C)C)N(C)C | inactive | inactive | inactive | inactive | inactive | – | inactive | inactive | inactive | inactive | inactive | inactive | inactive | – | inactive | inactive | inactive | inactive | inactive | inactive
Oc1ccc(Cl)cc1Cl | inactive | inactive | inactive | inactive | inactive | – | inactive | inactive | – | – | inactive | inactive | inactive | inactive | inactive | 48.6 µM (active) and inactive | inactive | – | inactive | inactive
CCCCOC(=O)COC(=O)c1ccccc1C(=O)OCCCC | inactive | inactive | inactive | inactive | inactive | – | inactive | inactive | – | – | inactive | inactive | inactive | inactive | inactive | inactive | – | – | inactive | inactive
CN(C)c1nc(=O)n(C2CCCCC2)c(=O)n1C | inactive | inactive | inactive | inactive | inactive | – | inactive | inactive | – | inactive | inactive | inactive | inactive | inactive | inactive | inactive | inactive | – | inactive | inactive
O=NN1CCOCC1 | inactive | inactive | inactive | inactive | inactive | – | inactive | inactive | inactive | inactive | inactive | inactive | inactive | inactive | inactive | inactive | inactive | inactive | inactive | inactive
